Source: PubChem BioAssay (NCI)
About 79,000 compounds went through this panel and 15% of them were active in at least one assay; those are over-represented in the sample as a whole. A number with no mark means an inactive call. The source made the active and inactive calls. No stated cut-off is given here; in the data, active means growth inhibition above about 70%; inactive means the rest.

Test: NCI Yeast Anticancer Drug Screen. Data for the mec2-1 strain (AID 157)
Settings: S. cerevisiae mec2-1 strain, at 50.0 µM, hits give high values
How it was run: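 Compounds were applied to mec2-1 yeast cells. Their growth was then compared with that of vehicle-treated cultures to give growth inhibition.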
In the case of `Cc1nnc2nc3c(nn12)c1ccccc1n3C`, the growth inhibition is reported as 31.8%.
For `CS(=O)c1cc(=O)c2ccccc2s1` (stereo unspecified), the growth inhibition was 98.9% (active).
Work on `COC(=O)C1=C(C)NC(C)=C(C(=O)OC)C1c1ccc(NCc2ccccc2)c([N+](=O)[O-])c1` yielded a growth inhibition of 3.65%.
With `C/C(=N/NC(=S)Nc1ccccc1Cl)c1ccccn1` the growth inhibition was 50.1%.
In the case of `Nc1ccccc1Sc1ccc(C(F)(F)F)cc1[N+](=O)[O-]`, the growth inhibition is reported as 99% (active).
With `COc1ccc2nc(-c3ccc(Cl)cc3)[nH]c2c1` the growth inhibition was 74.9% (active).
With `Cc1c(C)c(C)c(C(=O)c2ccccc2C(=O)NCCSC(C)(C)C)c(C)c1C` the growth inhibition was 67.6%.
In the case of `COC(=O)C(=O)C(C(=O)Nc1cccc(C)c1C)C1Sc2ccccc2NC1=O` (stereo unspecified), the growth inhibition is reported as 70.2% (active).
For `Cc1nc2c(O)c3c(c(O)c2nc1C)C1C=CC3CC1`, the growth inhibition was 66.2%.
For `C[C@]12CCC(=O)C=C1CC[C@@H]1[C@@H]2[C@@H](O)C[C@@]2(C)[C@H]1CC[C@]2(O)C(=O)COC(=O)CCC1CCCC1`, the growth inhibition was 84.1% (active).
Compound `CC(=O)OCCc1ccc(CCc2ccccc2)cc1` has a growth inhibition of 18.6%.
In the case of `COc1cc2c(cc1OC)C(=O)C(C)(c1ccccc1)NC2` (stereo unspecified), the growth inhibition is reported as 98.8% (active).
In the case of `CCCCCCC(/C=C/c1c(Cl)cccc1Cl)=N\O`, the growth inhibition is reported as 91.7% (active).
In the case of `O=C1OC(c2ccc(O)cc2)=C(c2ccccc2)C1c1ccccc1` (stereo unspecified), the growth inhibition is reported as 99.5% (active).
With `c1cc[c]([Ge]([O]c2cccc3cccnc23)([c]2ccccc2)[c]2ccccc2)cc1` the growth inhibition was 67%.
In the case of `CCCCCCCCCCCCCCCCCCOP(=O)([O-])OCC[N+](C)(C)C`, the growth inhibition is reported as 92% (active).
